Only a selection was taken, and hits are over-represented in it overall.
miR-122 inh – raises miR-122 sensor activity in Huh7 cells. Huh7 psiCHECK-miR122 Renilla luciferase sensor, 48 h. activation, % at 12.5 µM. hit rate 0.14% among 340,000;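 active means mean activation of 30% or more, with every replicate also reaching 30%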;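 further: 0% = median of neutral control wells and 100% = median of positive control wells; higher luciferase signal means stronger suppression of miR-122 activity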
* = called active by the depositor.

SMILES	miR-122 inh
CCCNC(=O)C[C@@H]1CC[C@@H]2[C@@H](COc3ccc(NC(=O)Nc4ccccc4F)cc3C(=O)N2C)O1	50*
C[C@H](CO)N1C[C@H](C)[C@@H](CN(C)Cc2ccc(C(F)(F)F)cc2)Oc2ccc(N(C)C)cc2C1=O	-98
COc1ccccc1S(=O)(=O)N(C)C[C@H]1Oc2cc(/C=C/c3ccccc3)ccc2S(=O)(=O)N([C@@H](C)CO)C[C@@H]1C	-34
C[C@H](O)C#Cc1ccc2c(c1)O[C@H](CN(C)C(=O)c1ccncc1)[C@@H](C)CN([C@@H](C)CO)S2(=O)=O	-2
COCC(=O)N(C)C[C@@H]1Oc2cc(C#CC3CC3)ccc2S(=O)(=O)N([C@@H](C)CO)C[C@@H]1C	2
COc1ccc(-c2c(C(C)=O)c(C)nc3sc4c(c23)NC(c2ccccc2)NC4=O)cc1 (configuration not stated)	36*
C[C@H]1CN([C@@H](C)CO)C(=O)c2cc(C#CC(C)(C)O)cnc2O[C@H]1CN(C)Cc1cncnc1	-109
C[C@H](CO)N1C[C@H](C)[C@@H](CN(C)CC2CCCCC2)OCCCC[C@H](C)Oc2ccc(NC(=O)Nc3cccc4ccccc34)cc2C1=O	34*
CNC[C@H]1Oc2cc(-c3cccc(F)c3)ccc2S(=O)(=O)N([C@H](C)CO)C[C@@H]1C	4
C[C@@H]1CN([C@@H](C)CO)S(=O)(=O)c2ccc(C#CCC3CCCC3)cc2O[C@@H]1CN(C)C(=O)CN(C)C	7
C[C@H]1CN([C@@H](C)CO)C(=O)c2cc(-c3ccccc3)cnc2O[C@H]1CN(C)C(=O)Nc1ccc2c(c1)OCO2	-3
CCCN(C)C[C@@H]1Oc2ncc(-c3cccc(C(F)(F)F)c3)cc2C(=O)N([C@H](C)CO)C[C@@H]1C	10
CNC[C@@H]1Oc2cc(C#C[C@H](C)O)ccc2S(=O)(=O)N([C@@H](C)CO)C[C@@H]1C	5
C[C@@H]1CN([C@H](C)CO)S(=O)(=O)c2ccc(/C=C/c3ccccc3)cc2O[C@H]1CN(C)C(=O)Nc1cccc(F)c1	-16
C[C@H]1CN([C@@H](C)CO)C(=O)c2cc(-c3cccnc3)cnc2O[C@@H]1CN(C)Cc1ccc(Oc2ccccc2)cc1	6
Cc1ccc(S(=O)(=O)N(C)C[C@@H]2Oc3cc(C#CC4CCCC4)ccc3S(=O)(=O)N([C@H](C)CO)C[C@H]2C)cc1	-3
COc1ccc(CN(C)C[C@@H]2OCCCC[C@H](C)Oc3ccc(NC(=O)Nc4ccc(C(F)(F)F)cc4)cc3C(=O)N([C@H](C)CO)C[C@H]2C)cc1	32*
Oc1c(Cl)cc(Cl)cc1/C=N/Nc1ncc(Br)cn1	62*
C[C@@H]1CN([C@H](C)CO)C(=O)Cc2cc(NC(=O)Nc3ccc(C(F)(F)F)cc3)ccc2O[C@@H]1CN(C)C(=O)Nc1cccc2ccccc12	-112
C[C@@H]1CN([C@@H](C)CO)C(=O)c2cc(-c3ccc(C(=O)N(C)C)cc3)cnc2O[C@H]1CN(C)Cc1ccc(C(=O)O)cc1	5
CC(=O)Nc1ccc2c(c1)C(=O)N(C)[C@H]1CC[C@H](CC(=O)NC3CCCCC3)O[C@@H]1CO2	63*
C[C@@H]1CN([C@@H](C)CO)C(=O)c2cc(C#CC3(O)CCCC3)cnc2O[C@@H]1CN(C)Cc1ccncc1	-2
COc1cccc(-c2ccc3c(c2)O[C@@H](CN(C)CC2CC2)[C@@H](C)CN([C@H](C)CO)S3(=O)=O)c1	5
C[C@@H]1CN([C@H](C)CO)C(=O)c2cc(C#CC3(O)CCCC3)cnc2O[C@@H]1CN(C)C(=O)C1CCCCC1	-2
C/C=C/c1cnc2c(c1)C(=O)N([C@@H](C)CO)C[C@H](C)[C@@H](CN(C)C(=O)Cc1cccnc1)O2	-3
SMILES	miR-122 inh
C[C@H]1CN([C@@H](C)CO)C(=O)c2cc(Br)cnc2O[C@@H]1CN(C)Cc1ccc2c(c1)OCO2	9
CC(=O)N(C)C[C@@H]1Oc2cc(C#C[C@@H](C)O)ccc2S(=O)(=O)N([C@@H](C)CO)C[C@@H]1C	-2
C[C@H](CO)N1C[C@H](C)[C@@H](CN(C)Cc2ccc(C(F)(F)F)cc2)Oc2c(NC(=O)C3CCCCC3)cccc2C1=O	-122
COc1ccc(NS(=O)(=O)c2cccc(NC(=O)COc3ccccc3[N+](=O)[O-])c2)cc1	-146
C/C=C/c1cnc2c(c1)C(=O)N([C@@H](C)CO)C[C@H](C)[C@@H](CN(C)CC1CCOCC1)O2	-1
COc1ccc(NS(=O)(=O)c2cc(C)ccc2C)cc1	-539
CO[C@@H]1CN(C)C(=O)c2cc(NC(=O)c3ccc(F)cc3)ccc2OC[C@H](C)N(C)C[C@@H]1C	-3
C[C@H](CO)N1C[C@H](C)[C@H](CN(C)C(=O)c2ccccn2)Oc2ncc(C#Cc3ccccc3)cc2C1=O	3
CNC[C@@H]1Oc2cc(C#C[C@@H](C)O)ccc2S(=O)(=O)N([C@H](C)CO)C[C@H]1C	5
C[C@@H]1CN([C@H](C)CO)C(=O)c2cc(C#Cc3ccccc3)cnc2O[C@H]1CN(C)Cc1ccccn1	-2
C[C@@H]1CN([C@@H](C)CO)S(=O)(=O)c2ccc(-c3cccnc3)cc2O[C@H]1CN(C)Cc1ccccn1	3
COc1ccc(-c2oc3ncnc(NCCCN4CCOCC4)c3c2-c2ccc(OC)cc2)cc1	38*

Screening data from PubChem BioAssay.
